Screening data (PubChem)
Pol iota inh = blocks human DNA polymerase iota activity | Q9UNA4 | Pol iota fluorescent replication assay, 10 min | Potency, µM (highest dose often 115 µM), without a hit: at the highest dose activity, negative = inhibition, most hits filed as inhibitors | 1% of 390,000 active | AID 588590; note: potency is the fitted concentration of half-maximal effect
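Pol iota at 10 nM preincubated 15 min with compounds at room temperature; reaction started with fluorescent substrate, 50 nM final. Fluorescence read kinetically at 0 and 10 min; buffer-only wells as negative control.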
POLH inh = blocks human DNA polymerase eta activity; Q9Y253; 1.2% of 390,000 active; recombinant Pol eta, fluorescent DNA replication assay; Potency, µM (top dose mostly 114 µM), inactives show at the top dose activity change, negative = inhibition, usual class: inhibitors; note: potency is the fitted concentration of half-maximal effect; % is set by controls: 0 for no effect and ±100 for the full control effect
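Fluorescent replication assay: 50 nM final substrate added after a 15 min room-temperature compound preincubation with 10 nM enzyme. Signal taken at 0 min and again at 10 min.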
POLB inh = inhibitors of human DNA polymerase beta; Pol beta primer extension/strand displacement, fluorescence kinetic; Potency, µM (top dose mostly 114 µM), for inactives: at the top dose activity change, negative = inhibition, most hits filed as inhibitors; 1.3% of 340,000 active; AID 485314; note: potency is the fitted concentration of half-maximal effect; % is set by controls: 0 for no effect and ±100 for the full control effect
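Homogeneous kinetic assay of primer extension and strand displacement by 10 nM Pol beta, preincubated 15 min at room temperature with compound before 50 nM substrate (final) was added. Read at 0 and 10 min; four-parameter Hill fit.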
12-LOX inh = blocks human arachidonate 12S-lipoxygenase. 1.1% of 580,000 active. P18054. AID 1671190. Potency, µM (doses to about 108 µM), without a hit: at the highest dose activity change, negative = inhibition, usual class: inhibitors. purified 12hLO, xylenol orange hydroperoxide absorbance; note: potency is the fitted concentration of half-maximal effect; % is set by controls: 0 for no effect and ±100 for the full control effect
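Purified human 12hLO at 150 nM in 25 mM Hepes, 0.01% Triton X-100, pH 7.0, preincubated 15 min at room temperature with compound. Reaction started with 40 uM arachidonic acid, 30 min at room temperature. Hydroperoxide measured by Fe-xylenol orange, 573/405 nm absorbance ratio.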
PI5P4Ka inh = blocks human PI5P4K alpha kinase activity | P48426 | PI5P4Kalpha enzyme, ADP-Glo luminescence, 60 min; hits give low values | max response, % | 1.2% of 330,000 active | AID 652105; active = max response of -50% or lower; inconclusive = between -30% and -50%; inactive = -30% or higher; note: value at the top dose of about 77 µM; % is set by controls: 0 for no effect and ±100 for the full control effect
Target sequence (P48426 whole entry, looked up): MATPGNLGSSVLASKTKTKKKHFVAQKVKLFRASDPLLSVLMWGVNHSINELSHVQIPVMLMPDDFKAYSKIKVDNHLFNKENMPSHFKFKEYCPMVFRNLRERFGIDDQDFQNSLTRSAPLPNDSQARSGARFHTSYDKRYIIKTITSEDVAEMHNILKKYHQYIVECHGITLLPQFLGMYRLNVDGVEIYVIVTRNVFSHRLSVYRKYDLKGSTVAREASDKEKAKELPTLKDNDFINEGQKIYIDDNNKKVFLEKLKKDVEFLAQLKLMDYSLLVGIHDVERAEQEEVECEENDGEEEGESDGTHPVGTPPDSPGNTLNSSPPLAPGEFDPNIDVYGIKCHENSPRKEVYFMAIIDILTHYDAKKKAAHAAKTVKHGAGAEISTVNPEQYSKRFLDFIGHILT
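Quantitative HTS of the MLSMR library against PI5P4Kalpha with substrate. ATP added last at 5 microM final; room temperature, 60 minutes. Remaining ATP depleted, ADP converted and read as luminescence.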
POLK inh = blocks human DNA polymerase kappa activity; Potency, µM (highest dose often 107 µM), without a hit: top-dose activity, negative = inhibition, most hits filed as inhibitors; AID 588579; purified Pol kappa, fluorescent DNA synthesis assay, 10 min; Q9UBT6; 0.53% of 400,000 active; note: potency is the fitted concentration of half-maximal effect; % is set by controls: 0 for no effect and ±100 for the full control effect
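Activity was followed as the change in fluorescence between reads at 0 and 10 min after starting the reaction with 50 nM substrate. Beforehand, 10 nM polymerase had been preincubated with compound for 15 min at room temperature.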
Active calls of the source: *; ! = a repeat was not active; [ ] = another dose, or the depositor's remark. The list is not random: actives were taken first. Their share in the collection is about 2.9%. Unless noted, calls come from the whole dose curve; as a rule, active = well fitted inhibition curve with a large enough effect; inconclusive = small, poorly fitted or top-dose-only effect, or another doubt; inactive = no such curve, though single readings can be large or run the other way.

Screening CN(C)C(=O)c1ccc(NC(=O)COC(=O)C2CCN(c3ccc(C(F)(F)F)cn3)CC2)cc1 returned 12-LOX inh 3%.
For Cc1ccccc1N1CC(c2nc3ccccc3n2CCC2CCCCC2)CC1=O (centres undefined) the results were Pol iota inh 5%, POLH inh -26%, POLB inh -6%, 12-LOX inh inconclusive and POLK inh -11%.
For Cc1ccc(-c2cc(C(=O)O)c3cccc(C)c3n2)s1 the results were 12-LOX inh 11µM*.
`CCCCC[n+]1cccc2c3ccccc3ccc21` gave Pol iota inh 32%, POLH inh -19%, POLB inh 1%, 12-LOX inh 45µM*, PI5P4Ka inh 3 and POLK inh 3%[60.1 µM].
COc1ccc(N2CCN(C(=O)NC3CCCCC3)CC2)cc1 was read as Pol iota inh 89µM*, POLH inh inconclusive, POLB inh -2%, 12-LOX inh 0%, PI5P4Ka inh -8 and POLK inh -3%.
For C/C=C/C=C/[C@H]1Cc2cc(O)cc(O)c2O1 the results were POLB inh 50µM*.
For O=C(NCCN1CCC(n2c(=O)[nH]c3ccccc32)CC1)c1ccc(F)cc1Cl the results were 12-LOX inh 1.1µM* and PI5P4Ka inh -2.
CC(=O)c1ccc(NC(=S)N2CCN(c3ccccn3)CC2)cc1 was read as Pol iota inh 22%, POLH inh 89µM*, POLB inh 18%, 12-LOX inh 30%, PI5P4Ka inh 0 and POLK inh -1%.
Screening CSc1snnc1-c1ccccc1 returned Pol iota inh 18%, POLH inh -4%, POLB inh 1%, 12-LOX inh 8%, PI5P4Ka inh 1 and POLK inh -8%.
Cc1nn(-c2ccc(Cl)cc2Cl)c(C)c1C(=O)O was read as Pol iota inh 59%, POLH inh -8%, POLB inh 22%, 12-LOX inh -22%, PI5P4Ka inh -6 and POLK inh 5%.
Screening O=C1COc2ccc(C(=O)COC(=O)c3ccco3)cc2N1 returned Pol iota inh 24%, POLH inh 0%, POLB inh 6%, 12-LOX inh -2%, PI5P4Ka inh -26 and POLK inh 10%.
For Cc1ccc(-c2cc(Nc3cccc(C)c3)nc(C)n2)cc1 the results were 12-LOX inh 50µM*.
Screening CCOC(=O)c1[nH]c(=S)n(-c2ccccc2)c1C(=O)OCC returned POLH inh 0%, 12-LOX inh 7.1µM* and PI5P4Ka inh inconclusive.
Screening COc1ccccc1-c1nccc(NCc2cccnc2)n1 returned 12-LOX inh inconclusive and POLK inh 1%[60.1 µM].
Screening NNc1nc2ccc(Cl)cc2s1 returned Pol iota inh -1%, POLH inh -22%, POLB inh -21%, 12-LOX inh 7.1µM*, PI5P4Ka inh -10 and POLK inh -13%.
`Cc1cccc(-n2c(C)c(C)c3c2ncn2nc(-c4ccncc4)nc32)c1C` gave 12-LOX inh 9%.
Oc1cc(O)cc(/C=C/c2ccc(O)c(O)c2)c1 was read as Pol iota inh 16µM*, POLH inh 18µM*!, POLB inh 7.9µM*, 12-LOX inh 7.9µM*!, PI5P4Ka inh -53* and POLK inh 79µM*.
Screening O=C1N(c2ccccc2)c2ccccc2C12CCN([S+](=O)([O-])c1cccs1)C2 (centres undefined) returned 12-LOX inh 4%[6.33 µM].
Screening N#Cc1cccnc1N1CCN(C(C(=O)O)c2c[nH]c3cc(CO)ccc23)CC1 (centres undefined) returned 12-LOX inh -19%.
